Shown are actives, neighbours in structure and some others; about 5.7% of the full set was active somewhere.
ATXN2 expr inh: ATXN2 expression inhibition. HEK-293 ATXN2-luciferase reporter, luminescence, 24 h. Potency, µM (top dose mostly 57 µM), hits mostly inhibitors. actives 0.72% (n = 360,000). AID 1745845; further: nearly all actives have a fitted effect of over 55% in size
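ATXN2-luciferase reporter cells (luciferase flanked by upstream and downstream ATXN2 gene portions) were treated 24 h at 37 °C with compounds at up to 57 uM. SteadyGlo luminescence gave expression; GF-AFC fluorescence gave viability.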
TGFb inhibitor: TGF-b pathway inhibition; HepG2 CAGA-GFP TGF-b/SMAD3 reporter, GFP fluorescence, 18 h; TGF-beta stimulated, 500 pg/mL final; Potency, µM (series often up to 46.1 µM), most hits filed as inhibitors; actives 1.2% (n = 410,000); AID 588855; further: nearly all actives have a fitted effect of over 65% in size
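TGF-beta reporter screen: HEPG2 CAGA-GFP, 1% FBS, 500 pg/mL TGF-beta final, 18 h; per-cell GFP summed per well; curves fitted and categorized by class.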
S2 tox: cell viability loss in ATXN counter-screen. AID 651635. actives 0.49% (n = 400,000). S2 cells (HEK-293 line with an ATXN2-luciferase reporter) viability, CellTiter-Fluor protease fluorescence, 24 h. Potency, µM (doses to about 56.7 µM), most hits filed as cytotoxic; further: nearly all actives have a fitted effect of over 40% in size
IL1B secr inh: blocks inflammasome-driven IL-1 beta release; AID 743279; THP-1 LPS/ATP IL-1B secretion, AlphaLISA, 16 h; stronger effect = lower value; actives 4.7% (n = 360,000); activity change, % at 57.5 µM; in the data active means activity change below about -50%; inconclusive means mostly about -30% to -49%
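Secreted IL-1B measured by AlphaLISA bead assay after 16 h compound exposure of THP-1 cells; compounds (final up to 57.5 uM) added 1 h before LPS (250 ng/mL) and ATP (1.25 mM) stimulation; lower signal means less secretion.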
HepG2 tox-1: HepG2 cytotoxicity, counter-screen for TGF-b inhibitors | HepG2 CAGA-GFP viability, ATP luminescence, 18 h | Potency, µM (highest dose often 46.1 µM), most hits filed as cytotoxic | actives 0.76% (n = 410,000)
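HepG2 CAGA-GFP cells (1000/well, DMEM with 1% FBS) received compound, then TGF-beta at 500 pg/mL final, and were incubated 18 hours at 37 degrees C. Viability was read by CellTiter-Glo luminescence. Media-only wells were set as complete cell-killing and DMSO as no toxicity.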
TGFb CAGA inh: TGF-b pathway inhibition, cherry-pick retest; AID 720534; actives 63% (n = 1,600); shares compounds with TGFb inhibitor; HepG2 CAGA-GFP TGF-b reporter, GFP fluorescence, 18 h; cells stimulated with TGF-beta, 500 pg/mL; Potency, µM (doses to about 46.1 µM), most hits filed as inhibitors; further: nearly all actives have a fitted effect of over 65% in size
HepG2 tox-2: counter-screen for TGF-b inhibitors: cytotoxicity in HepG2 cells; shares compounds with TGFb inhibitor; HepG2 CAGA-GFP viability, ATP luminescence, 18 h; cells stimulated with TGF-beta, 500 pg/mL; Potency, µM (highest dose often 46.1 µM), actives largely listed as inhibitors; actives 27% (n = 1,600); further: nearly all actives have a fitted effect of over 70% in size
TGFb CCL64 inh: blocks TGF-b signaling in CCL64 reporter cells; AID 720536; Potency, µM (top dose mostly 46.1 µM), usual class: inhibitors; actives 41% (n = 1,600); CCL64 CAGA-GFP reporter, TGF-b stimulated, GFP fluorescence, 18 h; shares compounds with TGFb inhibitor; further: nearly all actives have a fitted effect of over 65% in size
COP TGFb inh: validation of TGF-b inhibitors in HepG2 COP promoter reporter; shares compounds with TGFb inhibitor; HepG2 COP-GFP TGF-b reporter, GFP fluorescence, 18 h; cells stimulated by added recombinant TGF-beta; Potency, µM (top dose mostly 46.1 µM), usual class: inhibitors; actives 3% (n = 1,600); AID 720537; further: nearly all actives have a fitted effect of over 70% in size
Each line names hits and unclear results; the compound was inactive in the other large screens (follow-up assays come after a bar, where shown); ! = a repeat was not active. Unless noted, the call rests on the fitted dose curve; in most records, active means well fitted curve in the direction sought with a large enough effect; inconclusive means small, poorly fitted or top-dose-only effect, or another doubt; inactive means no such curve, though single readings can be large; an effect the other way counts as inactive or inconclusive.

O=C(Nc1ccc(N2CCN(C(=O)c3ccccc3)CC2)cc1)c1ccc([N+](=O)[O-])o1	TGFb inhibitor 5.6µM, S2 tox inconclusive, IL1B secr inh -96, HepG2 tox-1 13µM (no result: ATXN2 expr inh) | TGFb CAGA inh 7.3µM | HepG2 tox-2 23µM | TGFb CCL64 inh inconclusive | COP TGFb inh inactive
COc1ccc(-n2c(CNC(=O)c3cccc4ccccc34)nnc2SC)cc1	none (no result: ATXN2 expr inh, TGFb inhibitor, IL1B secr inh, HepG2 tox-1)
CCOC(=O)C1=C(CC)Nc2ccccc2N=C1NC(=O)Nc1ccc(Cl)c(Cl)c1	ATXN2 expr inh inconclusive, TGFb inhibitor 7.1µM, S2 tox inconclusive, IL1B secr inh -74 | TGFb CAGA inh 18µM | HepG2 tox-2 inconclusive | TGFb CCL64 inh 6.5µM | COP TGFb inh inactive
Cc1cccc(CS(=O)(=O)c2ncc(Cl)c(C(=O)NCc3ccc4c(c3)OCO4)n2)c1	TGFb inhibitor 7.9µM, S2 tox inconclusive, IL1B secr inh -96, HepG2 tox-1 14µM (no result: ATXN2 expr inh) | TGFb CAGA inh 5.8µM | HepG2 tox-2 13µM | TGFb CCL64 inh 2.9µM | COP TGFb inh inconclusive
CCOc1ccccc1C1C2=C(COC2=O)Nc2cc3c(cc21)OCO3 (centres undefined)	TGFb inhibitor 7.1µM, S2 tox inconclusive | TGFb CAGA inh 3.3µM | HepG2 tox-2 inactive | TGFb CCL64 inh 1.8µM | COP TGFb inh inactive
O=C(C[C@H]1C[C@H](C(=O)N2CCOCC2)[C@@]2(CCC3CCCC3)c3[nH]c4cc(-c5ccco5)ccc4c3CCN2C1=O)NCCN1CCOCC1	ATXN2 expr inh inconclusive, TGFb inhibitor inconclusive (no result: S2 tox)
CC(=O)NCCNC(=O)c1ccc(Sc2ccccc2)c([N+](=O)[O-])c1	none (no result: ATXN2 expr inh, S2 tox)
COc1ccc(C2(CNC(=O)C(=O)Nc3ccc(F)cc3)CCCC2)cc1OC	none (no result: IL1B secr inh)
Cc1ccc(-c2nc(CCNC(=O)C(=O)Nc3ccc(C)c(Cl)c3)cs2)cc1	none (no result: ATXN2 expr inh, S2 tox, IL1B secr inh)
COc1ccccc1CNC(=O)CCCn1c(=O)c2ccccc2n(Cc2ccccc2C#N)c1=O	none (no result: IL1B secr inh)
Nc1ccc(C(=O)N/N=C/c2cn(Cc3ccc(F)cc3)c3ccccc23)cc1	TGFb inhibitor 7.9µM, IL1B secr inh inconclusive | TGFb CAGA inh 5.8µM | HepG2 tox-2 2.1µM | TGFb CCL64 inh inactive | COP TGFb inh inactive
Cc1ccc(C(=O)c2c3ccc([N+](=O)[O-])cc3[n+]([O-])n2CCCC(N)=O)cc1	ATXN2 expr inh inconclusive, TGFb inhibitor inconclusive, S2 tox inconclusive
Cc1cc(C)cc(NS(=O)(=O)c2ccc(-c3cnc(C4CC4)o3)cc2)c1	TGFb inhibitor 7.9µM (no result: ATXN2 expr inh) | TGFb CAGA inh 8.2µM | HepG2 tox-2 inconclusive | TGFb CCL64 inh 5.2µM | COP TGFb inh inactive
Cc1cccc(C2c3[nH]c4ccccc4c3CCN2C(=O)c2ocnc2C)n1 (centres undefined)	none
CCc1c(C)sc2c1CCN(C(=O)Nc1cc(C)ccc1OC)C2c1ccc(F)cc1 (centres undefined)	none (no result: IL1B secr inh)
COc1cc2c(C(=O)N3CCN(c4cccc(C)c4)C(C)C3)cn(CC(C)C)c(=O)c2cc1OC (centres undefined)	TGFb inhibitor inconclusive, S2 tox inconclusive (no result: IL1B secr inh)
Cc1cc(N2CCOCC2)ccc1/C=C1\SC(=O)N(C(C)C)C1=O	S2 tox inconclusive
COc1ccc(NC(=O)C2(S(=O)(=O)c3ccc(C)cc3)CC2)c(OC)c1	S2 tox inconclusive (no result: IL1B secr inh)

Screening data (PubChem)
